Common to all, as to assay: DAPPL (digital affinity profiling via proximity ligation, sequencing); 10 mM Tris-HCl pH 7.5, 50 mM NaCl, 1 mM DTT, 4% glycerol, room temperature, 30 min; GST-TFs on glutathione beads, 16-mer random dsDNA library, 0.1% formaldehyde crosslink after washing; high values mean tight binding
Common to all, as to conditions: protein: recombinant; tags: N-terminal GST; dsDNA, one strand shown

The target in one assay is T1, SPIC (Homo sapiens, UniProt Q8N5J4 1-248).
T1 sequence: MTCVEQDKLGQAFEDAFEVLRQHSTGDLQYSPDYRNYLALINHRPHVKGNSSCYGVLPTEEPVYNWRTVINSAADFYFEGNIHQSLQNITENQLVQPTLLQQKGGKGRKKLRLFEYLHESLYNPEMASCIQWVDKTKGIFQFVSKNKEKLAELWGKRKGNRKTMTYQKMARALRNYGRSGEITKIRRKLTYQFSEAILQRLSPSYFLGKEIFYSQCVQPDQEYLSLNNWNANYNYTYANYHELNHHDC
A digest of the protocol: (§1)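 Binding signal is given per hexamer as its read frequency for a factor divided by its frequency in the tag-only sample. GST-fused human transcription factors were expressed in yeast, captured on glutathione beads, barcoded with DNA and pooled with that sample, then incubated with 200 nmole of a 16-mer random double-stranded DNA library in Tris/NaCl/DTT/glycerol buffer for 30 min at room temperature. The pools were then washed, crosslinked, proximity-ligated, amplified by PCR and sequenced on an Illumina NextSeq500.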

A further assay concerns the target CRX (Homo sapiens, UniProt O43186 1-299). The method in brief:
as §1

A further assay addresses T2, ERG (Homo sapiens, UniProt P11308 1-479).
T2 sequence: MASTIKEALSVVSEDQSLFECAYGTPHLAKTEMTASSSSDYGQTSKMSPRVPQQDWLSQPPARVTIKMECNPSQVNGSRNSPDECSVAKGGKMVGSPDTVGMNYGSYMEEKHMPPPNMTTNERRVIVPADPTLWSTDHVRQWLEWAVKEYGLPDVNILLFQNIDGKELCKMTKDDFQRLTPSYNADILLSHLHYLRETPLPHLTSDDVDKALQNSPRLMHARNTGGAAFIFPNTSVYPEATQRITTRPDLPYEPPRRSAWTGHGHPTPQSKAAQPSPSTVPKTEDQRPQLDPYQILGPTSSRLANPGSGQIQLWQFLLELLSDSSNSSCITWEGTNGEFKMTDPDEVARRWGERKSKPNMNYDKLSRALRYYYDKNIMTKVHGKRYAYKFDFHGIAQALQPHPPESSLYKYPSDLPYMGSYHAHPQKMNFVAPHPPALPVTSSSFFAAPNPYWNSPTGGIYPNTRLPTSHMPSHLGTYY
The method in brief: as §1

Another assay addresses SPI1 (Homo sapiens, UniProt P17947 1-270). A digest of the protocol: as §1
In the next assay the target is SPIB (Homo sapiens, UniProt Q01892 1-262). The method in brief:
as §1

Another assay concerns the target T3, ELK3 (Homo sapiens, UniProt P41970 1-407).
T3 sequence: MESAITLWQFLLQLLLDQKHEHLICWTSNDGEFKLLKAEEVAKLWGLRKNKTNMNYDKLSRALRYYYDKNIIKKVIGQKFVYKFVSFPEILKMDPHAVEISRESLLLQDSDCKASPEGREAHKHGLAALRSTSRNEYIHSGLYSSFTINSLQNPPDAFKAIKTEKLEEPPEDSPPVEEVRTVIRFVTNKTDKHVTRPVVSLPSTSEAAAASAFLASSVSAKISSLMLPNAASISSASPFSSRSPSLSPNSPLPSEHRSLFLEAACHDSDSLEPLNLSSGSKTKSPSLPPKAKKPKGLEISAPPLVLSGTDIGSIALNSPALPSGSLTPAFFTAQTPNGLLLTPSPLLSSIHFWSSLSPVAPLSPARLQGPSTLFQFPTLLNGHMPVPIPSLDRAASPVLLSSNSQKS
A digest of the protocol: as §1

A further assay has as its target T4, ETV2 (Homo sapiens, UniProt O00321 1-342).
T4 sequence: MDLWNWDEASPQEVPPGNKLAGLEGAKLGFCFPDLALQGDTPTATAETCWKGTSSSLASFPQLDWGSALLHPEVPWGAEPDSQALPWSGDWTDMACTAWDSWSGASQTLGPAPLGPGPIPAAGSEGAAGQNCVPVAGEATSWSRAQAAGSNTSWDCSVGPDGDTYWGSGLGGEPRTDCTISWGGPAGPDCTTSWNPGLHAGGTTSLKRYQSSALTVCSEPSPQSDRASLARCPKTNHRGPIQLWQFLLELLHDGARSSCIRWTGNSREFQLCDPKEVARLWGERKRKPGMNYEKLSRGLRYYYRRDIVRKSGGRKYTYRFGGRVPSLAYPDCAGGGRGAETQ
The method in brief: as §1

For a further assay, the target named is T5, ERF (Homo sapiens, UniProt P50548 1-548).
T5 sequence: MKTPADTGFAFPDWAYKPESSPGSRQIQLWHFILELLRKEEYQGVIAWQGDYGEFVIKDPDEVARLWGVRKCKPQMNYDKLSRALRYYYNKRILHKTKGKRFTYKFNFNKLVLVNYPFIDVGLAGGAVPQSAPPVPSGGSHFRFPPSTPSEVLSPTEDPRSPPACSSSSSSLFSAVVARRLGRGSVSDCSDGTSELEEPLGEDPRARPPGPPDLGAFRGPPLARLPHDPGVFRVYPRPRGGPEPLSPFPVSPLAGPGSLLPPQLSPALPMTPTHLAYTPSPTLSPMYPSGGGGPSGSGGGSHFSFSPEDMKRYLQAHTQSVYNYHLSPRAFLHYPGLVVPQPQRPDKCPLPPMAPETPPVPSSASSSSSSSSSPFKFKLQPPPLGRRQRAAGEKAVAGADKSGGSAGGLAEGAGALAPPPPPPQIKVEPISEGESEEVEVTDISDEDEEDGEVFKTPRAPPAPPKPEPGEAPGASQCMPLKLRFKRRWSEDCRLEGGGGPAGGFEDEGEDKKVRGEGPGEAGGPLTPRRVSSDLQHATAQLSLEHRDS
The method in brief:
as §1

The target in a further assay is T6, ETS2 (Homo sapiens, UniProt P15036 1-469).
T6 sequence: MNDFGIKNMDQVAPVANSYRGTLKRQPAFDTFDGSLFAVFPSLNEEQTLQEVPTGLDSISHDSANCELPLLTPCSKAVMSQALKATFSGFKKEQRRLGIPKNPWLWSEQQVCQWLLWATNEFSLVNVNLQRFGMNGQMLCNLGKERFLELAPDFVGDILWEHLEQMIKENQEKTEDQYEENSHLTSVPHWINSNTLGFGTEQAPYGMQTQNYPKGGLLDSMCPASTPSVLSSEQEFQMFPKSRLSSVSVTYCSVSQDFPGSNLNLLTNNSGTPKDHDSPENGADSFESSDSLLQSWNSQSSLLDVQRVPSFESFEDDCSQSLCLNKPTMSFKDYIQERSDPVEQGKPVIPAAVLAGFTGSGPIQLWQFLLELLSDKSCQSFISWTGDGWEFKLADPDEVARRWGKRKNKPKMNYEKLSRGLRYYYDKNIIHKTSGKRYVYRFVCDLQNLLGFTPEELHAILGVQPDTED
A digest of the protocol: as §1

Another assay deals with T7, ETV3L (Homo sapiens, UniProt Q6ZN32 1-361).
T7 sequence: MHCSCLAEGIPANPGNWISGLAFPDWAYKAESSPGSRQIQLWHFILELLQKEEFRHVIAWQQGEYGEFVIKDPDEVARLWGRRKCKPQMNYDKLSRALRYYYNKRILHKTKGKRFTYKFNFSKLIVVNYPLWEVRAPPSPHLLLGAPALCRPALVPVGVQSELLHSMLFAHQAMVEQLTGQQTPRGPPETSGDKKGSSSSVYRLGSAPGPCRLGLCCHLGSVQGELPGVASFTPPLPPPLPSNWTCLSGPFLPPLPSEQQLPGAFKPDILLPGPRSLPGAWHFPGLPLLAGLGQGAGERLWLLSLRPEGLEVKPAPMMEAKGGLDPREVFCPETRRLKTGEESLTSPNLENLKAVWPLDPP
A digest of the protocol: as §1

The next assay deals with T8, ETV7 (Homo sapiens, UniProt Q9Y603 1-341).
T8 sequence: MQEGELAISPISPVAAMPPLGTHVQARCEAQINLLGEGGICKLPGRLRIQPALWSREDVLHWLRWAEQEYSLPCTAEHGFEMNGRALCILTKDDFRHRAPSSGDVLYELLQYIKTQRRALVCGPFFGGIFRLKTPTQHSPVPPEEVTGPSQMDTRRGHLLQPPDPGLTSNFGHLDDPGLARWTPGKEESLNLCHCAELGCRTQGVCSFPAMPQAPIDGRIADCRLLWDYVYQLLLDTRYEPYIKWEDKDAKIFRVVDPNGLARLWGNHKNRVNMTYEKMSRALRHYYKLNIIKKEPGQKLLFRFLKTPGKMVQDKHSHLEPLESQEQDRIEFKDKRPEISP
The method in brief: as §1

Sequence of SPIB (Q01892 whole entry): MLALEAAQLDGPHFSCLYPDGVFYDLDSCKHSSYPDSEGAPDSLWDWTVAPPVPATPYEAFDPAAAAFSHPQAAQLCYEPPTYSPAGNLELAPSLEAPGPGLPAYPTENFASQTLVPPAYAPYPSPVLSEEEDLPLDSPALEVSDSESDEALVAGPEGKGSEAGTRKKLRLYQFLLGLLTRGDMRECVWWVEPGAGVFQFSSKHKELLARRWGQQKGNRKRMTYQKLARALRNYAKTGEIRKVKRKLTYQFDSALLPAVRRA
Sequence of CRX (O43186 whole entry): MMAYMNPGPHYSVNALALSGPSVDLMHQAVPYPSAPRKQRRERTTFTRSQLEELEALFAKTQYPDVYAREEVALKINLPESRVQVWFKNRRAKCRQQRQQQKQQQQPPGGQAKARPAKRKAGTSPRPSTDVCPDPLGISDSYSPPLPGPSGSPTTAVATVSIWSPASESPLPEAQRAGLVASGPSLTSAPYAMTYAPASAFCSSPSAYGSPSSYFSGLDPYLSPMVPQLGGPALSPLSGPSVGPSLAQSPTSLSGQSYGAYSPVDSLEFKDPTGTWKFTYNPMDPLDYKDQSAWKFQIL

Regarding TAAGGC, the binding signal with SPIC is 1.02 fold enrichment (6-mer frequency, TF over GST control); in the assay with CRX it was 1.52 fold enrichment (6-mer frequency, TF over GST control).

TGCAGG: the binding signal with ERG is 1.01 fold enrichment (6-mer frequency, TF over GST control); with SPI1, 1.03 fold enrichment (6-mer frequency, TF over GST control); with SPIB, 1.07 fold enrichment (6-mer frequency, TF over GST control); in the assay with ELK3 it was 1.03 fold enrichment (6-mer frequency, TF over GST control); in the assay with SPIC it was 1.01 fold enrichment (6-mer frequency, TF over GST control); with ETV2, 1.03 fold enrichment (6-mer frequency, TF over GST control). The binding signal with ERF was 1.01 fold enrichment (6-mer frequency, TF over GST control); with ETS2 it was 1.02 fold enrichment (6-mer frequency, TF over GST control).

As to AGCATG, the binding signal with SPIC was 1.07 fold enrichment (6-mer frequency, TF over GST control); with ETV3L, 1.02 fold enrichment (6-mer frequency, TF over GST control).

GTAGTA: the binding signal with SPIC was 1 fold enrichment (6-mer frequency, TF over GST control); in the assay with ETV7, 1.01 fold enrichment (6-mer frequency, TF over GST control).

Source of the values: article PMC7862700, “An all-to-all approach to the identification of sequence-specific readers for epigenetic DNA modifications on cytosine”.
